Assay outcomes: PubChem BioAssay, National Center for Advancing Translational Sciences (NCATS)
A selection: hits, their analogues and other compounds. The true share with any hit is near 5.7%.
KB-V1 MDR tox = kills drug-selected multidrug resistant KB-V1 cells | KB-V1 MDR cells viability, CellTiter-Glo, 72 h | Potency, µM (titrated, usually from 46.1 µM), hits mostly cytotoxic | 400,000 compounds, 3.4% hits; further: potency means the concentration at half of the fitted maximal effect; nearly all actives have a fitted effect of over 60% in size
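Cytotoxicity toward P-gp-expressing KB-V1 cells was determined as loss of CellTiter-Glo luminescence after 72 h at 37 degrees C. Compounds were tested in quantitative HTS format across a concentration range, with curves fitted to normalized data.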
A549 viability = kills or reduces viability of A549 cells in Nrf2 counter-screen; A549 ARE-Fluc cells, CellTiter-Fluor viability, 18-24 h; Potency, µM (top dose mostly 46 µM), for the others: top-dose activity change, negative = cytotoxicity, usual class: inhibitors; 390,000 compounds, 0.16% hits; further: potency means the concentration at half of the fitted maximal effect
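A549 ARE_Fluc cells in 5% FBS OPTI-MEM were exposed to compounds in concentration-response for 18-24 h at 37 deg C. Viability was read by CellTiter-Fluor fluorescence (Ex 405/Em 525) after 30 min, before the luciferase read.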
Giardia kill = Giardia lamblia killing | activity change, % at 7.66 µM, hits read low | AID 540267 | 340,000 compounds, 0.15% hits | Giardia lamblia trophozoite viability; in the data active means activity change below about -80%; inconclusive means between about -30% and that limit;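 further: parasites exposed to compound for two days anaerobically before the ATP read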
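Luminescence from cellular ATP indicates surviving trophozoites (100 cells/well) following 48 hrs anaerobic compound treatment at 37 deg C; signal develops 15-30 min at room temperature.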
KB-3-1 tox = KB-3-1 parental cell cytotoxicity; KB-3-1 viability, CellTiter-Glo ATP luminescence, 72 h; Potency, µM (highest dose often 46.1 µM), usual class: cytotoxic; 400,000 compounds, 1.4% hits; further: potency means the concentration at half of the fitted maximal effect; nearly all actives have a fitted effect of over 60% in size
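Using CellTiter-Glo luminescence, growth of non-resistant KB-3-1 adenocarcinoma cells is assessed 72 h after pin-tool compound addition at 37 °C. Normalized responses across the concentration series yield fitted curves.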
Nrf2 block = Nrf2 pathway inhibition; A549 ARE-Fluc reporter, luciferase luminescence, 18-24 h; AID 504444; 360,000 compounds, 2.1% hits; Potency, µM (series often up to 46 µM), without a hit: at the highest dose activity change, negative = inhibition, most hits filed as inhibitors; further: potency means the concentration at half of the fitted maximal effect; nearly all actives have a fitted effect of over 60% in size
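Reporter: ARE-Fluc in A549. Exposure: 18-24 h, 37 °C, 5% CO2, 5% FBS OPTI-MEM. Readouts: fluorescent cytotoxicity (CellTiter-Fluor), then luminescent Nrf2 signal after BugLite.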
PI4K2A block = PI4K2A (human) kinase inhibition; Q9BTU6; purified PI4K2A, ADP-Glo luminescence, 1 h; hits give low values; activity change, negative = inhibition, % at 76.9 µM; 420,000 compounds, 0.13% hits; in the data active means activity change below about -50%; inconclusive means mostly about -30% to -49%;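 further: -100% = wells without enzyme as full effect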
Target sequence (Q9BTU6 whole entry, looked up): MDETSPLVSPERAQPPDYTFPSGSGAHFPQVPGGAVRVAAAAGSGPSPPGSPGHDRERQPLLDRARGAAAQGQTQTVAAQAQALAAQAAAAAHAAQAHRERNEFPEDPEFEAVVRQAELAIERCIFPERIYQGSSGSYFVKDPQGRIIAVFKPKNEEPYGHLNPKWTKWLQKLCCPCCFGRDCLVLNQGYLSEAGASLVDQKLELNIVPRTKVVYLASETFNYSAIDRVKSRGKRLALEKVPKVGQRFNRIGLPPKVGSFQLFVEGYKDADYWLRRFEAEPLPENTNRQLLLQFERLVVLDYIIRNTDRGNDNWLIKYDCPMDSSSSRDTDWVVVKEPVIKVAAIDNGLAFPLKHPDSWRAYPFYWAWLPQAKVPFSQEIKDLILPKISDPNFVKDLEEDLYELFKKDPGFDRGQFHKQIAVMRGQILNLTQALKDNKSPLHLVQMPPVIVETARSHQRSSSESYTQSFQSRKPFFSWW
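Compounds are screened against recombinant PI4K2A using PI as substrate and ATP, the latter dispensed at 300 microM. Reactions run one hour at ambient temperature before ADP-Glo detection; full inhibition defined by wells lacking enzyme.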
An asterisk follows results filed as active; i = inactive; u = inconclusive; x = no result shown; [ ] = another dose, or the depositor's remark. Unless noted, the call rests on the fitted dose curve; in most records, active means well fitted curve in the direction sought with a large enough effect; inconclusive means small, poorly fitted or top-dose-only effect, or another doubt; inactive means no such curve, though single readings can be large; an effect the other way counts as inactive or inconclusive. Unless noted, on the % scale 0 is the no-effect control and ±100 the full control effect.

SMILES | KB-V1 MDR tox | A549 viability | Giardia kill | KB-3-1 tox | Nrf2 block | PI4K2A block
O=C(NCc1cccnc1)/C(=C/c1ccc(Cl)cc1)NC(=O)c1ccccc1 | i | 1.6% | -18.7 | i | 4.7% | -5.0
Cc1ccc(C2CC2C(=O)NNC(=S)Nc2cccc(Cl)c2)cc1 (centres undefined) | i | -3.1% | -8.9 | i | -21.5% | -1.4
CCOC(=O)CC[C@H]1CC[C@]2(CCCN(C(=O)c3cccnc3)C2)O1 | x | x | x | x | x | -0.3
C=CCn1c(SCc2ccccc2C#N)nnc1-c1cc(Br)ccc1O | 3.66µM* | 0.7% | -1.9 | u | x | 3.7
O=C(NCc1ccc(F)cc1)c1cc(C2CCCCN2C(=O)c2ccc3c(c2)CCO3)on1 (centres undefined) | u | x | x | 20.6µM* | x | -6.8
FCCCOc1ccc(-c2nccc(-c3ccccn3)n2)cc1 | u | 11.1% | -13.5 | i | u | -1.3
COC(=O)C1CN(C2CC2)CCS(=O)(=O)N1Cc1cn(Cc2ccccc2)nn1 (centres undefined) | x | x | x | x | x | -2.8
Cc1cc(C)cc(C(=O)N2CC(=O)Nc3ccccc32)c1 | 3.26µM* | -22.0% | 9.6 | u | u | -4.2
O=S(=O)(O)c1cc(O)c2c(O)c(N=Nc3cc(Cl)ccc3O)c(S(=O)(=O)O)cc2c1 | u | 14.6µM* | -3.1 | 14.6µM* | 20.6µM* | -52.6*
CN(C)c1ccc(/C=C2\C=Cc3ccccc32)cc1[N+](=O)[O-] | i | x | x | i | x | x
CC(=O)c1ccc(N2CCN(C(=O)CCCc3nc4ccccc4s3)CC2)cc1 | i | 2.6% | -3.4 | i | 14.6µM* | 0.9
Cc1ccc(CC(=O)Nc2ccncc2)cc1 | i | -3.6% | 1.6 | i | u | -3.5
COc1cc(C2c3c(-c4ccccc4O)n[nH]c3C(=O)N2CCO)ccc1OCc1ccccc1 (centres undefined) | i | -6.0% | x | i | 0.4% | -3.3
COc1cc2c(NC3CCN(C)CC3)nc(N3CCCN(C)CC3)nc2cc1OCCCCCN(C)C | i | x | x | u | x | x
COc1ccc(NC(=O)c2cc3c(-c4ccc(OC)c(OC)c4)nn(C)c3s2)cc1OC | u | -28.8% | 1.4 | u | 11.6µM* | 1.5
O=C(Nc1ccc2ccccc2c1)Nc1nnc(-c2cccnc2)s1 | i | x | x | u | x | x
O=C1COc2ccc(-c3csc(=Nc4ccc(OC(F)F)cc4)n3CC3CCCO3)cc2N1 (centres undefined) | 2.91µM* | u | -2.9 | u | u | 1.3
CC1CC(C)CN(C(=O)/C=C/c2ccc([N+](=O)[O-])s2)C1 (centres undefined) | u | -15.9% | u | i | u | -2.7
CC1=C(C(=O)Nc2ccccc2)C(c2cccnc2)n2nc(SCc3ccccc3Cl)nc2N1 (centres undefined) | i | 2.2% | x | i | -2.8%[9.27 µM] | -6.4
CC(=O)[C@]1(O)Cc2c(O)c3c(c(O)c2[C@@H](O[C@H]2C[C@H](N)[C@H](O)[C@H](C)O2)C1)C(=O)c1ccccc1C3=O | 1.84µM* | u | -11.5 | 0.0731µM* | u | -6.7
C1=Cc2ccccc2/C1=C/c1ccc2c(c1)OCO2 | i | x | x | i | x | x
COc1cccc(CNC(=O)c2ccc(-c3nc(CS(=O)(=O)c4ccccc4)c(C)o3)cc2)c1 | u | 7.4% | x | i | 23.1µM* | 2.3
CCOC(=O)C1=C(CN2CCSCC2)NC(=O)NC1c1ccc2c(c1)OCO2 (centres undefined) | i | 1.1% | -26.9 | i | -6.1% | -5.4
Cc1ccc2nc(SCC(=O)Nc3cc([N+](=O)[O-])ccc3F)[nH]c2c1 | 20.6µM* | 0.7% | 5.5 | i | 19.7% | 2.0
Cc1ccc([C@@H]2CC(=O)[C@@H]3CN(S(=O)(=O)c4ccccc4C)[C@H](c4ccc(Cl)cc4)C[C@@H]3N2S(=O)(=O)c2ccc(C)cc2)cc1 | u | x | x | 3.66µM* | x | -2.5
SMILES | KB-V1 MDR tox | A549 viability | Giardia kill | KB-3-1 tox | Nrf2 block | PI4K2A block
Cc1cc2c(cc1C)C(c1ccccc1F)CC(=O)N2 (centres undefined) | u | 0.5% | -14.0 | 5.8µM* | -16.9% | 5.0
C[C@@H](NC(=O)c1[nH]cnc1C(=O)Nc1ccccc1)c1ccccc1 | u | -8.4% | -24.3 | u | 23.1µM* | 4.6
CC(C)(C)c1ccc(C(=O)NCC2CCCN2S(=O)(=O)c2ccccc2)cc1 (centres undefined) | u | -6.5% | -7.8 | u | 20.6µM* | -3.6
CCCCCCCCCCCCCCCCCCN(CCCCCCCCCCCCCCCCCC)c1ccc(C=O)cc1 | i | x | x | i | x | x
COc1ccc(S[C@]2(C(=O)N3CCCC3)CC(=O)N(S(=O)(=O)c3ccc(F)cc3)[C@@H]2c2ccc(OC)cc2)cc1 | x | x | x | x | x | 4.7
CC(C)(C)c1ccc(-c2cn(C[C@H](Cc3ccccc3)n3c(=O)c4ccccc4n3Cc3ccco3)nn2)cc1 | x | x | x | x | x | -3.0
O=C(CCl)N(c1ccc(Cl)cc1)c1c[nH]c2ccccc12 | 18.4µM* | u | 27.2 | u | 20.6µM* | 24.8
CCN(CC1COc2ccccc2O1)S(=O)(=O)c1ccc(C)cc1 (centres undefined) | 23.1µM* | 13.8% | 4.8 | i | u | -1.4
Cc1ccc(CNS(=O)(=O)c2ccc3[nH]c4c(c3c2)CCCCC4)cc1 | i | 5.2% | x | u | u | -6.8
CC(=O)Oc1ccc2nonc2c1OC(C)=O | i | -17.6% | -1.2 | u | -9.1% | x
O=C(NC1CCCCC1)C(c1cccnc1)N(C(=O)CCl)c1ccccc1Cl (centres undefined) | u | -8.6% | -8.0 | 10.3µM* | u | 0.9
CC(C)(C)c1ccc(C(=O)NCc2ccc(Cl)cc2)cc1 | i | 0.5% | -1.1 | i | u | 1.2
CCS(=O)(=O)c1ncc(Cl)c(C(=O)Nc2ccc(S(=O)(=O)N(C)c3ccccc3)cc2)n1 | u | u | 1.7 | 2.59µM* | u | -13.1
COc1ccc(NC(=O)CN(C)C(=O)CCc2ccccc2)cc1 | i | -4.8% | -10.2 | i | -5.4% | -6.6
CCOP(=O)(OCC)c1nc(-c2cccc3ccccc23)oc1NCCc1ccc(OC)cc1 | 5.17µM* | -14.6% | u | u | -28.2% | -4.0
Cc1cc(O)c(C=O)c2c1C(=O)Oc1c(CO)c(O)c3c(c1O2)C(O)OC3=O (centres undefined) | u | u | 0.3 | i | 16.7% | -84.8*
CCCCN1CCN(C(=O)c2cn(C(C)c3ccccc3)nn2)CC1 (centres undefined) | x | x | x | x | x | -3.2
Cc1cc(N2CCC(C(=O)N3CCN(c4cccc(C)c4C)CC3)CC2)n2ncnc2n1 | i | 10.5%[1.84 µM] | -17.5 | i | 14.6µM* | -3.8
Clc1ccc(N2CCN(c3ccnc(Cl)n3)CC2)cc1 | i | -6.9% | 1.8 | i | 16.4µM* | 1.3
